The results in this text go back to PubChem BioAssay (EPA / NIEHS).

The source holds several records for some structures; these can differ, active in one and inactive in another. Activity calls are given as the source filed them. The calls were made as follows: active = hit-call score of the fitted dose curve at least 0.9, where 1 is the maximum; inactive = score below 0.9.

A short description of one test: ATG_FoxO_CIS: Attagene CIS-FACTORIAL HepG2 Assay for human Forkhead box O (FoxO) (AID 2282943). Conditions: HepG2 Attagene cis-reporter, FoxO element, mRNA; actives raise or lower the signal. The procedure, abridged:
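Human hepatoma HepG2 cells carry transiently introduced reporter transcription units controlled by cis promoter elements. Chemical treatment lasted 24 h, and mRNA signal was compared with DMSO.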
For `CC1=CC(=O)/C(=C(/C)O)C(=O)O1`, the compound was called inactive.
Regarding `Cc1oc2c(NC(=O)c3c(Cl)cccc3Cl)cccc2c1C(C)(C)O`, the call was inactive.
Still for that read-out and setting: the same measure for `CCCCCCCCCC(=O)O`: “inactive”; for `COc1ccc2cc(S(=O)(=O)N[C@H](CC(=O)N[C@H](Cc3ccc(CN4[C@H](C)CCC[C@@H]4C)cc3)C(=O)N(C)C(C)C)c3ccc4c(c3)OCO4)ccc2c1`: “inactive”.
Same read-out and setting: the same measure for `c1ccc2n[nH]nc2c1`: “inactive”.
The same measure, in the same setting: the same measure for `CN1C(=O)CC[C@H]1c1cccnc1`: “inactive”; for `O=C(O)Cn1c(=O)n(Cc2ccc(Br)cc2F)c(=O)c2ccc(Cl)cc21`: “inactive”; for `CCCCCCCCCCCCO`: “inactive”.
With `COc1cc(C(=O)NC2CCN(C)CC2)ccc1Nc1ncc2c(n1)N(C1CCCC1)CC(F)(F)C(=O)N2C`, the AC50 (commonly the midpoint of the concentration-response curve, whichever way the signal moves) was 3.63 µM (active).
As to `O=C(OCCCCCCOC(=O)c1ccccc1)c1ccccc1`, the call was inactive.
The same measure, in the same setting: the same measure for `CC(C)(C)c1csc(-c2cc3cc(OCc4ccccc4CC(=O)O)ccc3o2)n1`: “inactive”; for `O=C=NCCCCCCN=C=O`: “inactive”.
On the same count and under the same terms, the same measure for `O=C1c2ccccc2C(=O)N1CCc1noc(-c2ccc(CN3CCCCCC3)s2)n1`: “inactive”; for `CCCCCCCCCCCC[N+](C)(C)C`: “inactive”.
Same read-out and setting: the same measure for `CC(=O)N1CCN(c2ccc(OC[C@H]3CO[C@](Cn4ccnc4)(c4ccc(Cl)cc4Cl)O3)cc2)CC1`: “inactive”; for `NCc1cccc(C2CCN(C(=O)c3ccc(C#Cc4ccccc4F)o3)CC2)c1`: “inactive”.
`O=C1O[C@H]([C@@H](O)CO)C(O)=C1O`: the compound was called inactive.
`Cc1occc1C(=O)Nc1ccc(C(=O)N2CCC(F)(F)/C(=C\C(=O)N3CCC(N4CCCCC4)CC3)c3ccccc32)cc1`: the compound was classed as inactive.
Still for that read-out and setting: the same measure for `CC(C)(C)c1cc(/C=C2\SC(N)=NC2=O)cc(C(C)(C)C)c1O`: “inactive”.
Same read-out and setting: the same measure for `CCCC(=O)OCCC(C)C`: “inactive”.
Still for that read-out and setting: the same measure for `Cc1ncc(CO)c(CO)c1O`: “inactive”; for `CCN(CC)C(=O)c1cc(S(=O)(=O)Cc2ccccc2)c(N2CCC(c3ccccc3)CC2)cc1N(CC)CCN(C)C`: “inactive”; for `CCCCOC(=O)CC(CC(=O)OCCCC)(OC(C)=O)C(=O)OCCCC`: “inactive”.
In the case of `Cc1ccc2oc(CN(Cc3ccccc3)C(=O)Nc3c(F)cc(F)cc3F)c(-c3ccc(Cl)cc3)c2c1`, the compound was called inactive.
Same read-out and setting: the same measure for `CCCCCCCCOC(=O)c1cc(O)c(O)c(O)c1`: “inactive”; for `O=c1[nH]sc2ccccc12`: “inactive”.
On the same count and under the same terms, the same measure for `CCCCCCCCOc1ccc(C(=O)c2ccccc2)c(O)c1`: “inactive”; for `CN1C(=O)N(c2ccccc2Br)Cc2cnc(Nc3ccc4c(c3)OCC(CO)O4)nc21` (centres undefined): “inactive”; for `Clc1ccccc1C(c1ccccc1)(c1ccccc1)n1ccnc1`: “inactive”.
With `CC(O)CC(C)(C)O` (centres undefined), the AC50 is 0.0124 µM (active) and the compound was called inactive.
Turning to `CCOC(=O)O[C@H](C)OC(=O)c1ccc2c(c1)cc(C(=O)NC1CCN(C(C)C)CC1)n2Cc1cc(-c2ccc(Cl)s2)on1`, the compound was classed as inactive.
On the same count and under the same terms, the same measure for `O=CCCCC=O`: “inactive”.
In the case of `CC(C)(c1cc(Br)c(O)c(Br)c1)c1cc(Br)c(O)c(Br)c1`, the AC50 was 58 µM (active) and the outcome was inactive.
Turning to `Cc1cccc2ccccc12`, the result was inactive.
Turning to `CC(C)(O)c1ccc(CNC(=O)c2cccnc2Oc2ccc3nonc3c2)cc1`, the compound was classed as inactive.
As to `CCO[Si](CCCNC(N)=O)(OCC)OCC`, the call was inactive.
Same read-out and setting: the same measure for `C[C@]12CC[C@@H]3c4ccc(O)cc4CC[C@H]3[C@@H]1CCC2=O`: “inactive”; for `COc1cccc([C@H](O)C2CCN(CCc3ccc(F)cc3)CC2)c1OC`: “inactive”.

The next test is described as follows: ATG_GATA_CIS: Attagene CIS-FACTORIAL HepG2 Assay for human GATA Binding Protein (AID 2282944). Conditions: HepG2 GATA cis-element reporter, Attagene multiplex mRNA; actives raise or lower the signal. The procedure, abridged: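 Cells: HepG2, transiently transfected with cis-regulated reporter transcription units. Exposure: 24 h. Detection: RT-PCR plus capillary electrophoresis of FAM-labeled fragments. Analysis: bidirectional, DMSO as baseline.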
On to `CC1=CC(=O)/C(=C(/C)O)C(=O)O1`, for which the compound was classed as inactive.
For `Cc1oc2c(NC(=O)c3c(Cl)cccc3Cl)cccc2c1C(C)(C)O`, the compound was classed as inactive.
With `CCCCCCCCCC(=O)O`, the compound was classed as inactive.
Still for that read-out and setting: the same measure for `COc1ccc2cc(S(=O)(=O)N[C@H](CC(=O)N[C@H](Cc3ccc(CN4[C@H](C)CCC[C@@H]4C)cc3)C(=O)N(C)C(C)C)c3ccc4c(c3)OCO4)ccc2c1`: “inactive”.
The same measure, in the same setting: the same measure for `c1ccc2n[nH]nc2c1`: “inactive”; for `CN1C(=O)CC[C@H]1c1cccnc1`: “inactive”.
On the same count and under the same terms, the same measure for `O=C(O)Cn1c(=O)n(Cc2ccc(Br)cc2F)c(=O)c2ccc(Cl)cc21`: “inactive”.
In the case of `CCCCCCCCCCCCO`, the call was inactive.
Same read-out and setting: the same measure for `COc1cc(C(=O)NC2CCN(C)CC2)ccc1Nc1ncc2c(n1)N(C1CCCC1)CC(F)(F)C(=O)N2C`: “inactive”; for `O=C(OCCCCCCOC(=O)c1ccccc1)c1ccccc1`: “inactive”; for `CC(C)(C)c1csc(-c2cc3cc(OCc4ccccc4CC(=O)O)ccc3o2)n1`: “inactive”.
Same read-out and setting: the same measure for `O=C=NCCCCCCN=C=O`: “inactive”; for `O=C1c2ccccc2C(=O)N1CCc1noc(-c2ccc(CN3CCCCCC3)s2)n1`: “inactive”; for `CCCCCCCCCCCC[N+](C)(C)C`: “inactive”.
The same measure, in the same setting: the same measure for `CC(=O)N1CCN(c2ccc(OC[C@H]3CO[C@](Cn4ccnc4)(c4ccc(Cl)cc4Cl)O3)cc2)CC1`: “inactive”.
As to `NCc1cccc(C2CCN(C(=O)c3ccc(C#Cc4ccccc4F)o3)CC2)c1`, the result was inactive.
On to `O=C1O[C@H]([C@@H](O)CO)C(O)=C1O`, for which the compound was classed as inactive.
In the case of `Cc1occc1C(=O)Nc1ccc(C(=O)N2CCC(F)(F)/C(=C\C(=O)N3CCC(N4CCCCC4)CC3)c3ccccc32)cc1`, the AC50 was 46.7 µM (active).
With `CC(C)(C)c1cc(/C=C2\SC(N)=NC2=O)cc(C(C)(C)C)c1O`, the compound was classed as inactive.
The same measure, in the same setting: the same measure for `CCCC(=O)OCCC(C)C`: “inactive”.
On the same count and under the same terms, the same measure for `Cc1ncc(CO)c(CO)c1O`: “inactive”; for `CCN(CC)C(=O)c1cc(S(=O)(=O)Cc2ccccc2)c(N2CCC(c3ccccc3)CC2)cc1N(CC)CCN(C)C`: “inactive”; for `CCCCOC(=O)CC(CC(=O)OCCCC)(OC(C)=O)C(=O)OCCCC`: “inactive”.
Regarding `Cc1ccc2oc(CN(Cc3ccccc3)C(=O)Nc3c(F)cc(F)cc3F)c(-c3ccc(Cl)cc3)c2c1`, the result was inactive.
On the same count and under the same terms, the same measure for `CCCCCCCCOC(=O)c1cc(O)c(O)c(O)c1`: “inactive”.
Same read-out and setting: the same measure for `O=c1[nH]sc2ccccc12`: “inactive”; for `CCCCCCCCOc1ccc(C(=O)c2ccccc2)c(O)c1`: “inactive”; for `CN1C(=O)N(c2ccccc2Br)Cc2cnc(Nc3ccc4c(c3)OCC(CO)O4)nc21` (centres undefined): “inactive”.
Consider `Clc1ccccc1C(c1ccccc1)(c1ccccc1)n1ccnc1`, for which the AC50 was 15.6 µM (active).
Consider `CC(O)CC(C)(C)O` (centres undefined), for which the result was inactive.
The same measure, in the same setting: the same measure for `CCOC(=O)O[C@H](C)OC(=O)c1ccc2c(c1)cc(C(=O)NC1CCN(C(C)C)CC1)n2Cc1cc(-c2ccc(Cl)s2)on1`: “inactive”.
Still for that read-out and setting: the same measure for `O=CCCCC=O`: “inactive”.
Turning to `CC(C)(c1cc(Br)c(O)c(Br)c1)c1cc(Br)c(O)c(Br)c1`, the AC50 is 58.1 µM (active) and the result was inactive.
In the case of `Cc1cccc2ccccc12`, the result was inactive.
For the compound `CC(C)(O)c1ccc(CNC(=O)c2cccnc2Oc2ccc3nonc3c2)cc1`, the compound was called inactive.
The same measure, in the same setting: the same measure for `CCO[Si](CCCNC(N)=O)(OCC)OCC`: “inactive”.
Still for that read-out and setting: the same measure for `C[C@]12CC[C@@H]3c4ccc(O)cc4CC[C@H]3[C@@H]1CCC2=O`: “inactive”.
Still for that read-out and setting: the same measure for `COc1cccc([C@H](O)C2CCN(CCc3ccc(F)cc3)CC2)c1OC`: “inactive”.
